In the library only some 2.9% were active in any assay of this set; here they are far more common.
DRD3 agonist = agonists of human D3 dopamine receptor; P35462; D3R DiscoveRx beta-arrestin cells, luminescence, 90 min; max activation, %; 410,000 compounds, 0.58% hits; in the data active = max activation above about 30%
Target sequence (P35462 whole entry, looked up): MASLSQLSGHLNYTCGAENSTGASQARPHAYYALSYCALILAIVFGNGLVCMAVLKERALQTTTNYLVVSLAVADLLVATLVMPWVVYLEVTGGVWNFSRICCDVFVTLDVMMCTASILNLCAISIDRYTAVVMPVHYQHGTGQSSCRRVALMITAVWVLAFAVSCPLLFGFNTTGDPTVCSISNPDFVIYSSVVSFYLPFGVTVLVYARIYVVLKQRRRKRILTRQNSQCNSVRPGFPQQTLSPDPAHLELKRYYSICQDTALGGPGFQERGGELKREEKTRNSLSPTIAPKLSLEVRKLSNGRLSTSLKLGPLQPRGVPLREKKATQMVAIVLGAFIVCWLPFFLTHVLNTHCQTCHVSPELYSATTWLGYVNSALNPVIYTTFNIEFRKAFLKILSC
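Cells at 1500/well, incubated overnight, then treated with pinned compounds (dopamine as control) for 90 min at 37 degrees C. DiscoveRx reagent added for 30 - 60 minutes at room temperature; luminescence read.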
DRD3 antagonist = antagonists of human D3 dopamine receptor; P35462; D3R cells, DiscoveRx beta-arrestin luminescence, antagonist mode; stronger effect = lower value; max response, negative = inhibition, %; 360,000 compounds, 2.5% hits; AID 652054; in the data active = max response below about -50%; inconclusive = no clear call, values can overlap the other calls
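Cells expressing the human receptor were seeded at 1500 cells/well, incubated overnight at 37 degrees C in 5% CO2, then exposed to library compounds with dopamine controls for 90 minutes at 37 degrees C before luminescent detection.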
a7 integrin act = activates integrin-mediated alleviation for muscular dystrophy; alpha7betagal myoblasts, beta-gal FDG fluorescence, 48 h; Potency, µM (doses to about 38.3 µM), most hits filed as activators; 350,000 compounds, 0.064% hits; active = well fitted activation curve with a large enough effect; inconclusive = small, poorly fitted or top-dose-only effect; inactive = no such curve, though single readings can be large or run the other way; also: nearly all actives have a fitted effect of over 60% in size
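Alpha7betagal+/- myoblasts (passage 13) were plated 16-24 hr, then exposed to compounds (1:260 dilution of DMSO stock) for 48 hours at 37C. After MPER lysis, β-galactosidase reporter activity was read as FDG fluorescence (ex 480/em 540) after 30 minutes.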
A number is an active result; i = inactive; ? = inconclusive; nt = no result given; ! = not confirmed by another sample.

SMILES | DRD3 agonist | DRD3 antagonist | a7 integrin act
O=C(NCCN1C(=O)S/C(=C\c2cccc(Cl)c2Cl)C1=O)C1=COCCO1 | i | i | i
O=C(c1ccccc1)N1CCN(c2ncnc3c2cnn3-c2ccccc2)CC1 | i | i | i
CSc1ccc(CCNC(=O)CCc2nnc3ccc(NCCCN4CCCC4=O)nn23)cc1 | i | i | i
O=[N+]([O-])c1ccc(Nc2nc(NCCO)nc(N3CCCC3)n2)cc1 | i | i | i
CC(=O)c1ccc(OCC(O)CN2CCN(Cc3ccc4c(c3)OCO4)CC2)cc1 (stereo not given) | i | -51! | i
O=C(NNS(=O)(=O)c1ccc(Cl)cc1)c1cccs1 | i | -61 | i
OCCC1CN(Cc2cnn(-c3ccccc3Cl)c2)CCN1Cc1ccsc1 (stereo not given) | i | -68 | i
O=C(Nc1nc2ccccc2[nH]1)c1cccc(Cl)c1 | i | i | i
CCOC(=O)c1cnc(-n2nc(C)cc2C)nc1NCCc1ccccc1 | i | i | i
N#Cc1c(NCc2ccccc2)ccnc1NCc1cccnc1 | i | i | i
COc1ccc(CN2CCN(CCCc3ccccc3)C(CCO)C2)cc1OC (stereo not given) | i | i | i
O=C(CSc1ncc(-c2ccc(F)cc2)[nH]1)N1CCCCC1 | i | -58.9 | i
Cc1cccc(NCc2ccc(Br)cc2)n1 | i | i | i
CSc1ccc(S(=O)(=O)Nc2ccc(N3CCOCC3)c(Cl)c2)cc1 | i | i | i
COC(=O)C1SCC2C(=O)N(Cc3ccc(F)cc3)CC(=O)N21 (stereo not given) | i | i | 8.9µM
COc1ccc(C(=O)OCc2cc(=O)n3c(C)csc3n2)cc1F | i | i | i
COc1ccccc1-c1nnc(NC(=O)c2ccc(S(=O)(=O)N(C)Cc3ccccc3)cc2)o1 | i | -78 | i
CCn1c(CNc2ccc(F)cc2)nnc1SCCN1CCCCC1 | i | i | i
O=C(CCn1c(=O)oc2ccccc21)NCCCN1CCOCC1 | i | i | i
NC1=NC2(CCCCC2)n2c(nc3ccccc32)N1 | i | i | i
Cc1nnc(SCC(=O)c2cc(C)n(-c3c(C)n(C)n(-c4ccccc4)c3=O)c2C)s1 | i | i | i
COc1ccc(C(=O)O)cc1F | i | i | i
O=[N+]([O-])c1cccc(N/N=C/c2cc([N+](=O)[O-])ccc2O)c1 | i | ? | i
COC(=O)[C@@H]1C[C@H]2CC[C@H](O)C[C@H]2N1Cc1ccccc1OC(=O)c1cccs1 | i | i | i
Cc1ccc(S(=O)(=O)Nc2cccc(-c3cn4cccc(C)c4n3)c2)c(C)c1 | i | nt | nt
SMILES | DRD3 agonist | DRD3 antagonist | a7 integrin act
O=C1C2CCCN2C(=O)N1CCN1CCN(c2ccccc2)CC1 (stereo not given) | i | i | i
O=C(NN1C(=O)c2ccccc2NC1c1ccc([N+](=O)[O-])o1)c1ccc([N+](=O)[O-])cc1 (stereo not given) | i | -61 | i
O=C(CNS(=O)(=O)c1c(Cl)cccc1Cl)OCC(=O)c1ccc[nH]1 | i | i | i
Cc1cccc(N=c2oc3cc(O)ccc3cc2C(N)=O)c1 | i | i | i
O=C(/C=C/Nc1ccccc1)c1ccc(Cl)cc1Cl | i | i | i
O=C(c1ccc([N+](=O)[O-])cc1)N1CCc2ccccc21 | i | -55 | i
Nc1nc(Cl)nc2c1ncn2[C@H]1C[C@H](O)[C@@H](CO)O1 | i | -80 | nt
c1ccc(SCCOCCN2CCOCC2)cc1 | i | i | i
COc1cc(-n2c(=O)c3ccccc3n(CC(=O)c3ccc(Br)cc3)c2=O)cc(OC)c1OC | i | i | i
COCCn1c(NC(=S)NC(=O)C2CC2)cc(=O)[nH]c1=O | i | i | i
Cc1ccc(S(=O)(=O)Nc2c(NC3CCCCC3)c3ccccc3oc2=O)cc1C | i | i | i
Cc1cccc(NC(=O)Cc2nc(-c3c[nH]c(C(=O)N4CCCC4)c3)cs2)c1 | 51.6 | i | i
COc1cc(/C=C/c2ccc3cccc(OC)c3n2)c(OC(C)=O)c([N+](=O)[O-])c1 | i | -53.0 | i
CCc1cc(=O)oc2cc(OC(C)=O)cc(OC(C)=O)c12 | i | -58 | i
CC(=O)c1ccc(OC2(C)CCN(Cc3ccc(OC(F)(F)F)cc3)C2)cc1 (stereo not given) | i | i | nt
CCOC(=O)c1cc(C(=O)OCC)c(=O)[nH]c1N1CCCCC1 | i | i | i
O=C(CN1CCN(Cc2ccccc2)CC1)c1c[nH]c2ccccc12 | i | -54 | i
Cc1ccc(-n2nc3c(c2NC(=O)c2cccs2)CS(=O)(=O)C3)cc1C | i | -66 | i
O=C(CCc1nc2ccccc2c(=O)[nH]1)N1CCN(S(=O)(=O)c2cccc([N+](=O)[O-])c2)CC1 | i | i | i
COC(=O)Cc1ccc(OC2(C)CCN(Cc3ccccc3OC(F)F)C2)cc1 (stereo not given) | i | -59 | nt
CC(C(=O)NCCc1ccc(Cl)cc1)n1c(=O)c2cccn2c2cccnc21 (stereo not given) | i | i | i
Cc1nc2cc(Oc3nc(NCCN(C)C)nc4ccsc34)ccc2s1 | i | -59 | nt
Cc1ccc(NS(=O)(=O)c2ccc3c(c2)NC(=O)CO3)cc1C | i | i | i
COc1ccc2nc3n(c(=O)c2c1)-c1ccc(Cl)cc1C(=O)NC3Cc1ccc(O)cc1 (stereo not given) | 44 | i | i
C/C(=N\NC(=O)c1cccc(Br)c1)c1ccccn1 | i | -52.8 | i
SMILES | DRD3 agonist | DRD3 antagonist | a7 integrin act
S=C(NN=C1C2CC3CC(C2)CC1C3)Nc1ccccc1 | i | -66 | i
Oc1cccc(Nc2nc(-c3ccccc3Cl)nc3ccccc23)c1 | i | i | ?
OC(COc1ccc(-c2ccccc2)cc1)CN1CCCCC1 (stereo not given) | i | i | i
O=C(O)c1cccc2c1C(=O)c1ccccc1-2 | i | i | i
CCCc1ccc(OCCNC(C)=O)cc1 | i | i | i
CC(C)C[C@H](CO)N(Cc1ccccc1)S(=O)(=O)N(Cc1ccccc1)[C@@H](CO)CC(C)C | 59 | i | i
CC(C)CN1CCC(=O)N(CCC#N)CC1 | i | i | i
Cc1cc(C(=O)N/N=C/c2cc([N+](=O)[O-])ccc2O)c2ccccc2n1 | i | -65 | i
CCCCCCSc1ccc([C@H]2N[C@@](Cc3ccccc3)(C(=O)OC)[C@H]3C(=O)N(CC)C(=O)[C@@H]23)cc1 | i | i | i
Cn1c(Cn2c(=O)sc3ccccc32)nnc1SCC(=O)NCc1ccc(F)cc1 | i | i | i
Cc1ccc(CNC(=O)c2ccc(S(=O)(=O)N(C)C)cc2)n1C | i | i | i
Cn1c(=O)c2c(nc(CN3CCOCC3)n2CCCc2ccccc2)n(C)c1=O | i | i | i
